Reference: PubChem BioAssay (EPA / NIEHS)
Inconclusive results are not listed. Active and inactive are the calls of the source. The calls were made as follows, unless noted: active = hit-call score of the fitted dose curve at least 0.9, where 1 is the maximum; inactive = score below 0.9.

Columns and labels:
[1] = ATG_TAL_CIS: Attagene CIS-FACTORIAL HepG2 Assay for human TAL Basal Promoter (AID 2282966); settings: HepG2 Attagene cis-factorial TAL promoter reporter; actives raise or lower the signal;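 also: background control endpoint measuring basal TAL promoter reporter mRNA not a specific factor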
How it was run: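 Background-control endpoint: basal TAL promoter reporter transcripts in transiently transfected HepG2, measured 24 h after dosing. Read-out by RT-PCR with fluorescent primer extension and capillary electrophoresis; gain or loss of signal fitted relative to DMSO.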

[2] = ATG_TGFb_CIS: Attagene CIS-FACTORIAL HepG2 Assay for human Transforming Growth Factor (TGF) (AID 2282967); settings: HepG2 Attagene CIS TGFb reporter, mRNA transcription; actives raise or lower the signal
How it was run: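 Multiplexed cis-reporter HepG2 system, 24 h treatment; mRNA induction read by fluorescence after RT-PCR and CE; DMSO negative control, bidirectional curve fitting.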

[3] = ATG_VDRE_CIS: Attagene CIS-FACTORIAL HepG2 Assay for human Vitamin D Receptor Element (VDRE) (AID 2282968); settings: HepG2 VDRE cis-reporter transcription, actives raise or lower the signal
How it was run: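 Transfected HepG2 reporter cells, chemical treatment 24 h. RNA isolated, cDNA amplified with reporter-specific primers, products analysed by capillary electrophoresis. Endpoint fitted in both directions versus DMSO.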

[4] = biological target: Estrogen receptor (Homo sapiens) (UniProt P03372); experiment: ATG_ERa_TRANS: Attagene TRANS-FACTORIAL HepG2 Assay for human Estrogen Receptor alpha (ERa) (AID 2282970; active = hit-call score of the fitted dose curve at least 0.9, where 1 is the maximum); settings: HepG2 Attagene TRANS ERa GAL4 reporter, mRNA
How it was run: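 Reporter transcripts were measured 24 h after dosing by RT-PCR with fluorescent primer extension and capillary electrophoresis. The system is transiently transfected HepG2 expressing exogenous NR-Gal4 chimeras driving GAL4-UAS reporters; DMSO is the baseline.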

[5] = biological target: X-box-binding protein 1 (Homo sapiens) (UniProt P17861); experiment: ATG_Xbp1_CIS: Attagene CIS-FACTORIAL HepG2 Assay for human X-box Binding Protein 1 (XBP1) (AID 2282972); settings: HepG2 XBP1 cis-element reporter, Attagene multiplex; actives raise or lower the signal
How it was run: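 Read-out: fluorescent reporter mRNA fragments resolved by capillary electrophoresis after RT-PCR. Human HepG2 liver cells carried transfected cis-promoter reporter units and were exposed to chemicals for 24 hours. Gain or loss of signal fitted relative to DMSO baseline.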

[6] = biological target: Glucocorticoid receptor (Homo sapiens) (UniProt P04150); experiment: ATG_GR_TRANS: Attagene TRANS-FACTORIAL HepG2 Assay for human Glucocorticoid Receptor (GR) (AID 2282978; active = hit-call score of the fitted dose curve at least 0.9, where 1 is the maximum;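 also: activators score as hits since higher reporter transcript over DMSO is fitted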); settings: HepG2 Attagene TRANS GR reporter, mRNA transcription
How it was run: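 Measurement of GAL4-UAS-driven reporter mRNA in human HepG2 liver cells 24 h post-dosing, using RT-PCR with fluorescent labelling and capillary electrophoresis; the transfected constructs report exogenous NR-GAL4 chimera activity, fitted upward against DMSO.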

[7] = biological target: Oxysterols receptor LXR-alpha (Homo sapiens) (UniProt Q13133); experiment: ATG_LXRa_TRANS: Attagene TRANS-FACTORIAL HepG2 Assay for human Liver X Receptor alpha (LXRa) (AID 2282980; active = hit-call score of the fitted dose curve at least 0.9, where 1 is the maximum); settings: HepG2 Attagene TRANS reporter, LXRa transactivation
How it was run: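 Chemical-induced reporter mRNA measured by RT-PCR with fluorescent labelling and capillary electrophoresis after 24 h dosing of transiently transfected HepG2 cells expressing exogenous NR-Gal4 chimeras; increases scored against DMSO baseline.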

[8] = biological target: Hepatocyte nuclear factor 4-alpha (Homo sapiens) (UniProt P41235); experiment: ATG_HNF4a_TRANS: Attagene TRANS-FACTORIAL HepG2 Assay for human Hepatocyte Nuclear Factor 4 alpha (HNF4a) (AID 2282982; active = hit-call score of the fitted dose curve at least 0.9, where 1 is the maximum); settings: HepG2 HNF4a transactivation reporter, mRNA readout
How it was run: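 Using HepG2 liver cells transfected with GAL4-UAS reporter units, chemical-induced mRNA increases were assessed after 24 hours. Fluorescent RT-PCR fragments were separated by capillary electrophoresis and compared with DMSO negative controls.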

[9] = ATG_M_06_TRANS: Attagene TRANS-FACTORIAL HepG2 Assay for M06 Transcription Factor (Internal Marker) (AID 2282983; active = hit-call score of the fitted dose curve at least 0.9, where 1 is the maximum;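 also: reporter transcript level by RT-PCR then capillary electrophoresis fluorescence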); settings: HepG2 Attagene TRANS M06 internal marker reporter
How it was run: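 Background-control reporter readout: after 24 h chemical exposure of transiently transfected HepG2 (GAL4-UAS reporter units), mRNA quantified by RT-PCR with fluorescent labeling and capillary electrophoresis. Gain-of-signal fitting against DMSO baseline.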

[10] = ATG_M_32_TRANS: Attagene TRANS-FACTORIAL HepG2 Assay for M32 Transcription Factor (Internal Marker) (AID 2282984; active = hit-call score of the fitted dose curve at least 0.9, where 1 is the maximum); settings: HepG2 Attagene TRANS M32 internal marker reporter
How it was run: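 Fluorescence-detected mRNA induction, HepG2 liver cells, 24 h after dosing. Multiple GAL4-UAS reporter units introduced by transient transfection; background-control endpoint analysed for gain of signal against DMSO.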

[11] = biological target: Nuclear receptor subfamily 4 group A member 2 (Homo sapiens) (UniProt P43354); experiment: ATG_NURR1_TRANS: Attagene TRANS-FACTORIAL HepG2 Assay for human Nuclear Receptor Related Protein 1 (NURR1) (AID 2282985; active = hit-call score of the fitted dose curve at least 0.9, where 1 is the maximum); settings: HepG2 Attagene TRANS reporter, mRNA readout
How it was run: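 Chimeric NR-Gal4 proteins were expressed in human HepG2 cells bearing GAL4-UAS reporter units, and induced reporter mRNA was quantified 24 h post-dosing by RT-PCR and capillary electrophoresis.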

[12] = biological target: Transcriptional activator Myb (Homo sapiens) (UniProt P10242); experiment: ATG_Myb_CIS: Attagene CIS-FACTORIAL HepG2 Assay for human Myeloblastosis (Myb) Proto-Oncogene Transcription Factor (AID 2282986); settings: HepG2 Attagene CIS-FACTORIAL Myb reporter transcription; actives raise or lower the signal
How it was run: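 Fluorescence signals from capillary electrophoresis of RT-PCR-amplified reporter cDNA give the read-out. Cells: HepG2 transfected with multiple cis-regulated reporter units. Exposure lasts 24 hours; DMSO defines baseline for gain or loss of signal.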

[13] = biological target: Nuclear respiratory factor 1 (Homo sapiens) (UniProt Q16656); experiment: ATG_NRF1_CIS: Attagene CIS-FACTORIAL HepG2 Assay for human Nuclear Respiratory Factor 1 (NRF1) Orphan Gene (AID 2282987); settings: HepG2 NRF1 cis-element reporter, Attagene multiplex; actives raise or lower the signal
How it was run: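 Transcriptional reporter readout, one component of a 52-endpoint multiplexed HepG2 panel. Exposure 24 h; mRNA detected via RT-PCR and fluorescent capillary electrophoresis; fitting in both directions against DMSO.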

[14] = ATG_M_19_TRANS: Attagene TRANS-FACTORIAL HepG2 Assay for M19 Transcription Factor (Internal Marker) (AID 2282974; active = hit-call score of the fitted dose curve at least 0.9, where 1 is the maximum); settings: HepG2 Attagene TRANS-FACTORIAL M19 internal marker reporter
How it was run: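 Measured here: internal-marker reporter transcript from HepG2 cells transfected with MRTUs, harvested at 24 h. cDNA PCR products were 6-FAM labelled by primer extension, cut with HpaI for 2 h at 37 C, and resolved by CE.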

[15] = ATG_GAL4_TRANS: Attagene TRANS-FACTORIAL HepG2 Assay for GAL4 (Internal Marker) (AID 2282976; active = hit-call score of the fitted dose curve at least 0.9, where 1 is the maximum); settings: HepG2 Attagene TRANS GAL4 internal marker reporter
How it was run: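 In transfected human HepG2 liver cells dosed 24 h, GAL4 reporter mRNA serves as a baseline marker. Detection by RT-PCR with fluorescent capillary electrophoresis, activity fitted upward relative to DMSO.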

[16] = biological target: Estrogen-related receptor gamma (Homo sapiens) (UniProt P62508); experiment: ATG_ERRg_TRANS: Attagene TRANS-FACTORIAL HepG2 Assay for human Estrogen-Related Receptor gamma (ERRg) (AID 2282977; active = hit-call score of the fitted dose curve at least 0.9, where 1 is the maximum;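 also: hits increase reporter signal over DMSO so potencies reflect activators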); settings: HepG2 Attagene TRANS reporter, ERRg transactivation
How it was run: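 Readout: fluorescent reporter-mRNA fragments resolved by capillary electrophoresis after RT-PCR and HpaI cut. Cells: transiently transfected HepG2 carrying GAL4-UAS reporters driven by exogenous NR-Gal4 chimeras, dosed 24 h. Activity fitted upward relative to DMSO baseline.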

[17] = biological target: Bile acid receptor (Homo sapiens) (UniProt Q96RI1); experiment: ATG_FXR_TRANS: Attagene TRANS-FACTORIAL HepG2 Assay for Farnesoid X Receptor (FXR) (AID 2282979; active = hit-call score of the fitted dose curve at least 0.9, where 1 is the maximum;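 also: hits raise reporter mRNA above DMSO so AC50 marks FXR activation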); settings: HepG2 Attagene TRANS FXR-GAL4 reporter transcription
How it was run: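 Reporter transcripts from transfected HepG2 cells were measured 24 h after dosing, using RT-PCR with capillary electrophoresis of 6-FAM-labelled fragments. The read-out reflects activity of exogenous FXR-Gal4 chimera on GAL4-UAS units, with induction relative to DMSO.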

[18] = biological target: Steroid hormone receptor ERR1 (Homo sapiens) (UniProt P11474); experiment: ATG_ERRa_TRANS: Attagene TRANS-FACTORIAL HepG2 Assay for human Estrogen-Related Receptor alpha (ERRa) (AID 2282971; active = hit-call score of the fitted dose curve at least 0.9, where 1 is the maximum); settings: HepG2 Attagene TRANS reporter, ERRa transactivation
How it was run: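 Reporter transcripts from ERRa-Gal4 chimera activity measured in transiently transfected human HepG2 cells 24 hours after dosing, using RT-PCR with 6-FAM primer extension, HpaI digestion and capillary electrophoresis; DMSO is baseline.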

[19] = biological target: Oxysterols receptor LXR-beta (Homo sapiens) (UniProt P55055); experiment: ATG_LXRb_TRANS: Attagene TRANS-FACTORIAL HepG2 Assay for human Liver X Receptor beta (LXRb) (AID 2282981; active = hit-call score of the fitted dose curve at least 0.9, where 1 is the maximum); settings: HepG2 Attagene TRANS GAL4-LXRb reporter, mRNA
How it was run: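 Liver-derived HepG2 cells transfected with Gal4-responsive reporters were dosed for 24 h. Activation was scored as rise in reporter mRNA, by RT-PCR and capillary electrophoresis, above DMSO baseline.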

Measured: AC50

Transcriptional activator Myb (Homo sapiens), sequence (P10242 whole entry, looked up): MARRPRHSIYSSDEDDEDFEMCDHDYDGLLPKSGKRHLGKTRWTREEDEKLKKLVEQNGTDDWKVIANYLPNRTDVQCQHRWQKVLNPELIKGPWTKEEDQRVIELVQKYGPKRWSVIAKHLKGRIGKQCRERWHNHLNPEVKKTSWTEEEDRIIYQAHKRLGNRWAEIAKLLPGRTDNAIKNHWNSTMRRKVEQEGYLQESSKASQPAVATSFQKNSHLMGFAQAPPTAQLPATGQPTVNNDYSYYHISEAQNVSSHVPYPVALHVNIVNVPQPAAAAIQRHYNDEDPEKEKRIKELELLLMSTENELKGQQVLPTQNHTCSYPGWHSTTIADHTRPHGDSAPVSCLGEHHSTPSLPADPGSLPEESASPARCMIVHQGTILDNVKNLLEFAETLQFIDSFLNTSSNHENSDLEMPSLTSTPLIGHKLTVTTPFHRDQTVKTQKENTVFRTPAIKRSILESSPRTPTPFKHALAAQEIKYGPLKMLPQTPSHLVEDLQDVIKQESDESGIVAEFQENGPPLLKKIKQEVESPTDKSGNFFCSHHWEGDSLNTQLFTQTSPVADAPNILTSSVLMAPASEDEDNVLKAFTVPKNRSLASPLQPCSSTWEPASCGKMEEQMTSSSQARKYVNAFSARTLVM
Glucocorticoid receptor (Homo sapiens), sequence (P04150 whole entry, looked up, the tested form may be a part): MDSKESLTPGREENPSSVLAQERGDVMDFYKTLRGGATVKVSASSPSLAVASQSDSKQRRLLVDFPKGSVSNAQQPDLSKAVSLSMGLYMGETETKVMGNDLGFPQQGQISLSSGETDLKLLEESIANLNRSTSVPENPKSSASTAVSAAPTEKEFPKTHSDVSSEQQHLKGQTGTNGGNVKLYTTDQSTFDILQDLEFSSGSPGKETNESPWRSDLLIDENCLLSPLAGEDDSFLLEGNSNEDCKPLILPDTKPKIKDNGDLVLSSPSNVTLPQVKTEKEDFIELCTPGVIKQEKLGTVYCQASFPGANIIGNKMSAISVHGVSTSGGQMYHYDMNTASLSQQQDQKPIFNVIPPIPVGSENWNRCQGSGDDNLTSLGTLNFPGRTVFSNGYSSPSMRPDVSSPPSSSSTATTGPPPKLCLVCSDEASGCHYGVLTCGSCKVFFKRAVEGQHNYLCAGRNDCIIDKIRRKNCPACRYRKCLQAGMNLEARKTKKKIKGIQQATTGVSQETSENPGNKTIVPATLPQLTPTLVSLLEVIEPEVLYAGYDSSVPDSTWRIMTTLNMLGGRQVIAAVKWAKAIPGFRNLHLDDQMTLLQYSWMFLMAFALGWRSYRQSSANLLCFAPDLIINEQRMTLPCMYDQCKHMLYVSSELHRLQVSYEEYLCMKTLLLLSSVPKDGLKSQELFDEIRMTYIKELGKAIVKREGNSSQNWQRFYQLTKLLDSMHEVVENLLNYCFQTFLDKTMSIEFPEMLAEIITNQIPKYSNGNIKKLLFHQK
Steroid hormone receptor ERR1 (Homo sapiens), sequence (P11474 whole entry, looked up, the tested form may be a part): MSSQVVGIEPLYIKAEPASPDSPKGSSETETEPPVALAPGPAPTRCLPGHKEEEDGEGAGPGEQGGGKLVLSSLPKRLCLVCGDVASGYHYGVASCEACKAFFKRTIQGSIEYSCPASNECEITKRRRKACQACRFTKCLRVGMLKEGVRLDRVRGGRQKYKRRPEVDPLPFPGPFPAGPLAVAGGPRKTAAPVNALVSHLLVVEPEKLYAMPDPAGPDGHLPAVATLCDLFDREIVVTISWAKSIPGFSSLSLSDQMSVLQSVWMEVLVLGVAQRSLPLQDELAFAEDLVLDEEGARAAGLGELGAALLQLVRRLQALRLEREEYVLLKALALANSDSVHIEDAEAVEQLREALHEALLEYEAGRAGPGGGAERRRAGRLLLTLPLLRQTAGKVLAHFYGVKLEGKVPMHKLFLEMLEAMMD
Hepatocyte nuclear factor 4-alpha (Homo sapiens), sequence (P41235 whole entry, looked up, the tested form may be a part): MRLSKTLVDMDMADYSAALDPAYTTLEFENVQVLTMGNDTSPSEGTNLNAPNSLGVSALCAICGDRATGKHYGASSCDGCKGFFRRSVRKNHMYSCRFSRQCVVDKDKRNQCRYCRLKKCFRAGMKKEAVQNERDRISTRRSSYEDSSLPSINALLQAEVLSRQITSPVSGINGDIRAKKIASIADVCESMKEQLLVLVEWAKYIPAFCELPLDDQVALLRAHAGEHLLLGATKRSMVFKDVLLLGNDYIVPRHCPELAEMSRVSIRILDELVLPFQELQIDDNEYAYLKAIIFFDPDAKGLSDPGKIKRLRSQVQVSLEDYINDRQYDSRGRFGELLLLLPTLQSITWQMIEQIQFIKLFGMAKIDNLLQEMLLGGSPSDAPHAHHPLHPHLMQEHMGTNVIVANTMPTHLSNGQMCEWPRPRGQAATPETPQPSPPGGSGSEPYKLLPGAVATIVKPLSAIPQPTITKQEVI
Bile acid receptor (Homo sapiens), sequence (Q96RI1 whole entry, looked up, the tested form may be a part): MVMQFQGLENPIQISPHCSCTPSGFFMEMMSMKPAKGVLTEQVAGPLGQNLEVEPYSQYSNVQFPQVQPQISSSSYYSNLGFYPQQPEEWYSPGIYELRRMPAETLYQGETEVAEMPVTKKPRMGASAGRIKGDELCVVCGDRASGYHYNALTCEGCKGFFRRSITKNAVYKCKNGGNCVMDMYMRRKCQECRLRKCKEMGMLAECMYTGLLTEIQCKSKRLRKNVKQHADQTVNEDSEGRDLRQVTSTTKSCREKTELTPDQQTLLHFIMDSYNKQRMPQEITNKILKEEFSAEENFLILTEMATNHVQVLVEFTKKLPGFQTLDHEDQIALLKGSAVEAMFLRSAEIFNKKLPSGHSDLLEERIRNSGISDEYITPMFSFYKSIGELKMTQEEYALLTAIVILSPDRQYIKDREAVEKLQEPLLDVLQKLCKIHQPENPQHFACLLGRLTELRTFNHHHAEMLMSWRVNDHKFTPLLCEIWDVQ
X-box-binding protein 1 (Homo sapiens), sequence (P17861 whole entry, looked up, the tested form may be a part): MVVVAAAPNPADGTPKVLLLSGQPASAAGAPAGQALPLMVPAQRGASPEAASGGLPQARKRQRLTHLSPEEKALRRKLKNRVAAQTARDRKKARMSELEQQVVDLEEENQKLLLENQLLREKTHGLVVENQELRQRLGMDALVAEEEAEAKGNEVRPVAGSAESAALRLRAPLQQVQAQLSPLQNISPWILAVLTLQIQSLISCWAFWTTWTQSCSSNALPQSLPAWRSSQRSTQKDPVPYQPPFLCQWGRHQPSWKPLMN
Oxysterols receptor LXR-beta (Homo sapiens), sequence (P55055 whole entry, looked up, the tested form may be a part): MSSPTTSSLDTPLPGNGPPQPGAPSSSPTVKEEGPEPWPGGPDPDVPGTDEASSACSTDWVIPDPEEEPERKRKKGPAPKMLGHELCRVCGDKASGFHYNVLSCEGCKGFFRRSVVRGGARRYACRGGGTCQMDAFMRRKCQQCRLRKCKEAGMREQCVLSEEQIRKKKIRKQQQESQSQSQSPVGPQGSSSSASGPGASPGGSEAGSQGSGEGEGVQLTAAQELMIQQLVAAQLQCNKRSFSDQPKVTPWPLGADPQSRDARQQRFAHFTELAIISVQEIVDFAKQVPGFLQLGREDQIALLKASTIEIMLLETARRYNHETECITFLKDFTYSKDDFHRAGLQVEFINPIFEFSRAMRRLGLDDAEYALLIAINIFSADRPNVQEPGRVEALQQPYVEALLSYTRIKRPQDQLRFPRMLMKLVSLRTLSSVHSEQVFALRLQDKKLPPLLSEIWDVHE
Estrogen receptor (Homo sapiens), sequence (P03372 whole entry, looked up, the tested form may be a part): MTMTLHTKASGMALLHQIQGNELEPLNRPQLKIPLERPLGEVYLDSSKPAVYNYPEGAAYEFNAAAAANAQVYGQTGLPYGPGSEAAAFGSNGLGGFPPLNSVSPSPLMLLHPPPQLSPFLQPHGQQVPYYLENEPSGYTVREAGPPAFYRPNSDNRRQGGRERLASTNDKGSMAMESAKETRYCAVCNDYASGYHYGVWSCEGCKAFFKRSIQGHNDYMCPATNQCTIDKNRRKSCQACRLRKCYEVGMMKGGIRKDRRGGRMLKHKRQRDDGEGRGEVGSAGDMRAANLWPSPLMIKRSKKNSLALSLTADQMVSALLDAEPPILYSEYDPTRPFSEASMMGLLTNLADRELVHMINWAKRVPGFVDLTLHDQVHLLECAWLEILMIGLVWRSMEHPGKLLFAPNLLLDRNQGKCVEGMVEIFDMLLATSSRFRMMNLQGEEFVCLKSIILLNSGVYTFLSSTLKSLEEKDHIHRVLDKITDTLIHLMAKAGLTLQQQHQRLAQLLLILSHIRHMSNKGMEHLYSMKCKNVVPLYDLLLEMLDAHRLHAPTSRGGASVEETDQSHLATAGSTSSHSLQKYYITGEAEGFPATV
Nuclear receptor subfamily 4 group A member 2 (Homo sapiens), sequence (P43354 whole entry, looked up, the tested form may be a part): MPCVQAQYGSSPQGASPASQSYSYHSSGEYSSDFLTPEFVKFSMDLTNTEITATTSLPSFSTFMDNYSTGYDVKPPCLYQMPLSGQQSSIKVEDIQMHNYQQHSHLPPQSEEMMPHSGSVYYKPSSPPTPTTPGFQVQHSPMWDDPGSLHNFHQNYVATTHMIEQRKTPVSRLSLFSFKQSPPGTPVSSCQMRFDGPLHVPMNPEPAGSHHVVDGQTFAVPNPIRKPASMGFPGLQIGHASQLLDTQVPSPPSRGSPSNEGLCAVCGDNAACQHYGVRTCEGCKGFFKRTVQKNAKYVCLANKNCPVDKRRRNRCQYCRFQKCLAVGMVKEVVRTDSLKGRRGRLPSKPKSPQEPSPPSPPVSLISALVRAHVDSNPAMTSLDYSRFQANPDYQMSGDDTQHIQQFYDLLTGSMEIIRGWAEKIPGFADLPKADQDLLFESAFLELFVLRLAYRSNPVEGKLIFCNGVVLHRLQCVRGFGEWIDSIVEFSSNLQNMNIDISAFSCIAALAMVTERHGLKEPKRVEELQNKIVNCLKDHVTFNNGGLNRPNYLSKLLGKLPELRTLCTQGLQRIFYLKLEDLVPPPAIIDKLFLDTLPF

COc1ccc2nc(N)sc2c1
not listed: [14] | [15] | [16] | [17] | [18] | [19]
inactive: all other assays above

CCCCOCCOC(=O)COc1nc(Cl)c(Cl)cc1Cl
inactive: [1] | [2] | [3] | [4] | [5] | [14] | [10] | [12] | [13]

Nc1ccc(Oc2ccc(N)c(N)c2)cc1
not listed: [6] | [8] | [14] | [18] | [19]
inactive: all other assays above

CCCCC(CC)CCC(CC(C)C)OS(=O)(=O)O (stereo not given)
not listed: [6] | [7] | [8] | [14] | [15] | [16] | [18] | [19]
inactive: all other assays above

N=c1ccn2c(n1)O[C@H]1[C@H](O)[C@@H](CO)O[C@H]12
not listed: [4] | [7] | [9] | [11] | [15] | [17]
inactive: all other assays above

C[Si](C)O[Si](C)(C)O[Si](C)(C)O[Si](C)C
active: [4] 30.3 µM
not listed: [7] | [8] | [14] | [16] | [17] | [18] | [19]
inactive: all other assays above

C=CC(C)(C)C
inactive: [1] | [2] | [3] | [18] | [5] | [14] | [15] | [16] | [10] | [13]

CC(C)c1ccc2cc(C(C)C)ccc2c1
inactive: [1] | [2] | [3] | [5] | [6] | [9] | [11] | [12] | [13]
active: [4] 13.7 µM

OC1CCCC1
not listed: [4] | [6] | [7] | [8] | [13] | [17]
inactive: all other assays above

CCC(=O)Oc1ccc(/C(CC)=C(\CC)c2ccc(OC(=O)CC)cc2)cc1
inactive: [1] | [2] | [6] | [19] | [8] | [9] | [12]
active: [3] 4.32 µM | [4] 0.54 µM | [5] 27.5 µM | [13] 26.9 µM

COc1ccc([C@@H]2CC(=O)c3c(O)cc(O[C@@H]4O[C@H](CO[C@@H]5O[C@@H](C)[C@H](O)[C@@H](O)[C@H]5O)[C@@H](O)[C@H](O)[C@H]4O)cc3O2)cc1OC
inactive: [1] | [2] | [3] | [4] | [5] | [15] | [17] | [9] | [13]
